# “And” between values parts separate entries of the source, which are not always exact repeats. Identical values can stand only once. Inconclusive results are not listed. The source made the active and inactive calls. Calls follow the shape of the dose curve; as a rule, active = well fitted curve in the direction sought with a large enough effect; inconclusive = small, poorly fitted or top-dose-only effect, or another doubt; inactive = no such curve, though single readings can be large; an effect the other way counts as inactive or inconclusive.
# Columns and labels:
# [1] = Viability qHTS for spleen associated tyrosine kinase inhibitor (SYKi) naive MV4-11 cells (AID 1963823); also: nearly all actives have a fitted effect of over 40% in size
# Procedure, shortened: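 Luminescence from CellTiter-Glo, developed 10 min at room temperature, gave viability of MV4-11 cells never exposed to SYK inhibitor. Cells (500/well) had been incubated with compounds for 72 hr under standard culture conditions.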
# [2] = Cellular viability qHTS for adrenocortical cancer (ACC) cell line SW-13 (AID 1963989); conditions: SW-13 ACC cells viability, CellTiter-Glo, 48 h; activity (max response): hits give low values; also: nearly all actives have a fitted effect of over 65% in size;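 as to activity (max response): cells grown in serum-free medium with ITS supplement; % is scaled to controls: 0 for no effect and ±100 for the full control effect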
# Procedure, shortened: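 SW-13 cells in ITS-supplemented serum-free DMEM were plated overnight, then exposed for 48 h at 37C to compound titrations (up to 46 uM final). Viability was read by CellTiter-Glo luminescence; four-parameter logistic fits gave IC50 and efficacy.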
# [3] = Cellular viability qHTS for adrenocortical cancer (ACC) cell line NCI-H295R (AID 1963990); also: nearly all actives have a fitted effect of over 60% in size;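 as to activity change, negative = viability loss: 0% = DMSO only wells and -100% = full killing with cytotoxic reference compound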
# Procedure, shortened: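 Luminescent ATP read-out (CellTiter-Glo, 20 min RT) after 48 h drug exposure of NCI-H295R cells; a titration up to 46 uM final. Data normalized to doxorubicin (100% inhibition) and DMSO (0%); 4-parameter fit gives IC50, max response.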
# [4] = Viability qHTS for spleen associated tyrosine kinase inhibitor (SYKi) drug resistant MV4-11 cells (AID 1963824); also: nearly all actives have a fitted effect of over 35% in size
# Procedure, shortened: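 SYK-inhibitor-resistant MV4-11 AML cells were seeded at 500 per well onto compound and cultured 72 hours (37 °C, 5% CO2). CellTiter-Glo was then added, and after 10 min at room temperature, luminescence gave viability.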
# Potency is read from the fitted curve at half-maximal effect.
smiles,measurement,setting,value
OC[C@H]1O[C@@H]2O[C@H]3[C@H](O)[C@@H](O)[C@@H](O[C@H]4[C@H](O)[C@@H](O)[C@@H](O[C@H]5[C@H](O)[C@@H](O)[C@@H](O[C@H]6[C@H](O)[C@@H](O)[C@@H](O[C@H]7[C@H](O)[C@@H](O)[C@@H](O[C@H]8[C@H](O)[C@@H](O)[C@@H](O[C@H]1[C@H](O)[C@H]2O)O[C@@H]8CO)O[C@@H]7CO)O[C@@H]6CO)O[C@@H]5CO)O[C@@H]4CO)O[C@@H]3CO,Potency,[1],inactive
same,activity (max response),[2],-1.71% (inactive)
same,Potency,[3],inactive
CN1CCN(C(=O)[C@H]2[C@@H](C(=O)O)[C@H]3CC[C@@H]2O3)CC1,viability (% of control),[1],78.3% [at 9.25 µM] (inactive)
same,activity (max response),[2],-7.83% (inactive)
same,"activity change, negative = viability loss",[3],2.26% [at 9.17 µM] (inactive)
Cc1cc(CCCOc2c(C)cc(-c3noc(C(F)(F)F)n3)cc2C)on1,Potency,[1],inactive
same,activity (max response),[2],-14.2% (inactive)
same,Potency,[3],inactive
CC(C(=O)O)c1ccc(/C=C2\CCCCC2=O)cc1 (configuration not stated),Potency,[1],inactive
same,activity (max response),[2],8.31% (inactive)
same,Potency,[3],inactive
CSC[C@H]1CN(Cc2c[nH]c3c(N)ncnc23)C[C@@H]1O,Potency,[1],inactive
same,activity (max response),[2],-14.7% (inactive)
same,Potency,[3],inactive
Nc1ccc(C(=O)Oc2ccccc2)c(O)c1,Potency,[1],inactive
same,activity (max response),[2],-6.48% (inactive)
same,Potency,[3],inactive
Nc1nc(N)c(-c2ccccc2)s1,Potency,[1],inactive
same,activity (max response),[2],6.99% (inactive)
same,Potency,[3],inactive
CCCCC(CC)COC(=O)c1ccc(N(C)C)cc1 (configuration not stated),Potency,[1],inactive
same,activity (max response),[2],-4.79% (inactive)
same,Potency,[3],inactive
COCc1c(C(C)C)nc(C(C)C)c(/C=C/[C@@H](O)C[C@@H](O)CC(=O)O)c1-c1ccc(F)cc1,Potency,[1],0.168 µM (active)
same,Potency,[2],2.59 µM (active)
same,Potency,[3],1.16 µM (active)
CN1CCCN(C(=O)c2cccc(-c3ccc(/C=C4/C(=O)Nc5ccc(Cl)cc54)o3)c2)CC1,Potency,[1],0.417 µM (active)
same,Potency,[2],25.1 µM (active)
same,Potency,[3],4.47 µM (active)
O=C1NC(=O)C(c2ccccc2)(c2ccccc2)N1,Potency,[1],inactive
same,activity (max response),[2],-5.02% (inactive)
same,Potency,[3],inactive
CN(C)CCCN1c2ccccc2Sc2ccc(Cl)cc21,Potency,[1],10.6 µM (active)
same,Potency,[2],14.6 µM (active)
same,Potency,[3],18.4 µM (active)
CC(=O)NC(CCC(=O)O)C(=O)NCCc1ccc(O)cc1 (configuration not stated),Potency,[4],inactive
COc1cc2c(cc1OC)CC(=O)N(CCCNC[C@H]1Cc3cc(OC)c(OC)cc31)CC2,Potency,[4],16.4 µM (active)
COc1ccc(Cl)cc1NC(=O)Nc1cc(C)nc2ccccc12,Potency,[4],14.6 µM (active)
CC(C)n1nc(C#Cc2ccccc2)c2c(N)ncnc21,Potency,[4],8.2 µM (active)
CCC(C)C(=O)O[C@H]1CCC=C2C=C[C@H](C)[C@H](CC[C@@H](O)C[C@@H](O)CC(=O)O)[C@H]21 (some centres not stated),Potency,[4],10 µM (active)
CC1CC(=O)C2=C(O1)OC1(C)CCC3C(C)(C)C4OC4C(=O)C3(C)C1C2 (configuration not stated),Potency,[4],inactive
C=C(C(=O)O)[C@H]1C[C@]2(C)[C@@H](O)CC[C@]23O[C@H]1C[C@@H]3C,Potency,[4],inactive
O=C1NC(=O)[C@@H](c2cn3c4c(cccc24)CCC3)[C@@H]1c1c[nH]c2ccccc12,Potency,[4],1.32 µM (active)
C/C=C/C=C/c1cc2c(C=O)c(O)c(CC=C(C)C)cc2o1,Potency,[4],18.4 µM (active)
C#C[C@]1(OC(C)=O)CC[C@H]2[C@@H]3CCC4=C[C@@H](OC(C)=O)CC[C@@H]4[C@H]3CC[C@@]21C,Potency,[4],21.1 µM (active) and 14.6 µM (active)
Cc1cc(F)ccc1[C@H]1C[C@@H](N2CCN3C(=O)CC[C@H]3C2)CCN1C(=O)N(C)[C@H](C)c1cc(C(F)(F)F)cc(C(F)(F)F)c1,Potency,[4],5.17 µM (active)
O=C(Nc1ccc(Cl)cc1)Nc1cccc(-c2cccc(N3CCCC3)n2)c1,Potency,[4],14.6 µM (active)
O=C1NC(=O)c2cc(Nc3ccccc3)c(Nc3ccccc3)cc21,Potency,[4],9.2 µM (active)
N#Cc1ccc2c(c1)CCN(CCC1CCC(NC(=O)c3ccnc4ccccc34)CC1)C2 (configuration not stated),Potency,[4],10.3 µM (active)
O=c1[nH]c2ccccc2n1CCN1CCN(c2cccc(C(F)(F)F)c2)CC1,Potency,[4],23.1 µM (active)
CC(C)c1onc(-c2c(Cl)cccc2Cl)c1COc1ccc(/C=C/c2cccc(C(=O)O)c2)c(Cl)c1,Potency,[4],14.8 µM (active)
COc1cc(C(=O)OC[C@H]2O[C@@H](OC(C)(C)C(=O)O)[C@H](O)[C@@H](O)[C@@H]2O)cc(OC)c1O,Potency,[4],inactive
CC1=C2CC(C)(C)CC2C(O)C2=C(C1)C(=O)OC2O (configuration not stated),Potency,[4],inactive
COc1cc2ncnc(Sc3nnc(C)s3)c2cc1OC,Potency,[4],1.16 µM (active)
COc1ccc(-c2csc(NC(=O)[C@H]3CCCCN3S(=O)(=O)c3ccc(C)cc3)n2)cc1,Potency,[4],5.17 µM (active)
C=C(C)[C@H]1CC[C@]2(C(=O)O)CC[C@]3(C)C(CCC4[C@@]5(C)CCC(=O)C(C)(C)C5CC[C@]43C)C12 (some centres not stated),Potency,[4],1.42 µM (active)
COc1ccc2cc1Oc1ccc(cc1)CC1c3cc(c(OC)cc3CCN1C)Oc1c(OC)c(OC)c(OC)c3c1C(C2)N(C)CC3 (configuration not stated),Potency,[4],10 µM (active)
COc1cc(/C=C/c2cc(O)cc(O[C@@H]3O[C@H](CO)[C@@H](O)[C@H](O)[C@H]3O)c2)ccc1O,Potency,[4],inactive
COc1cccc(CN(C(=O)CC(C)(C)C)C2CC(C(=O)N3CCNCC3)N(Cc3ccc4c(c3)OCO4)C2)c1 (configuration not stated),Potency,[4],16.4 µM (active)
CN1CCC(c2cn(C)c3ccc(OS(=O)(=O)c4c(F)cccc4F)cc23)CC1,Potency,[4],14.6 µM (active)
COc1cccc2c1CCC[C@H]2CN(C)CCc1ccc2ccoc2c1,Potency,[4],23.1 µM (active)
O=S(=O)(c1cccc2c(Cl)cccc12)N1CCCNCC1,Potency,[4],20.6 µM (active)
CCS(=O)(=O)N(Cc1cccnc1)c1cccc(-c2ccc(C#N)cc2)c1,Potency,[4],20.6 µM (active)
CC(=O)OCC1=C[C@H](O)[C@@H]2C(C(=O)O)=CO[C@@H](O[C@@H]3O[C@H](CO)[C@@H](O)[C@H](O)[C@H]3O)[C@H]12,Potency,[4],inactive
CO[C@H]1O[C@@H]2O[C@@]3(C)CCC4[C@H](C)CCC([C@H]1C)[C@]42OO3 (some centres not stated),Potency,[4],2.91 µM (active)
Cc1nc(Nc2n[nH]c3c2CN(C(=O)NC(CN(C)C)c2ccccc2)C3(C)C)c2sccc2n1 (configuration not stated),Potency,[4],0.0164 µM (active)
COc1cc2c(cc1O)C1(OC)Cc3ccc4c(c3C1N(C)CC2)OCO4 (configuration not stated),Potency,[4],5.08 µM (active)
O=C1CCCC2=C1C(c1ccncc1Br)N=C(Nc1nc3ccccc3o1)N2 (configuration not stated),Potency,[4],18.4 µM (active)
C[C@@H]1O[C@@H](O[C@H]2[C@@H](OC(=O)[C@]34CCC(C)(C)CC3C3=CCC5[C@@]6(C)C[C@H](O)[C@H](O[C@@H]7O[C@H](CO)[C@@H](O)[C@H](O)[C@H]7O[C@@H]7OC[C@@H](O)[C@H](O)[C@H]7O)[C@@](C)(C(=O)O)C6CC[C@@]5(C)[C@]3(C)CC4)OC[C@H](O)[C@@H]2O)[C@H](O)[C@H](O)[C@H]1O[C@@H]1OC[C@@H](O)[C@H](O)[C@H]1O (some centres not stated),Potency,[4],1.38 µM (active)
CN(C)c1ccnc2sc3c(=O)n(N4CCCCCC4)cnc3c12,Potency,[4],20.6 µM (active)
COc1ccc(-c2ccc3c(N4CCOCC4C)nc(N4CCOCC4C)nc3n2)cc1CO (configuration not stated),Potency,[4],0.103 µM (active)
Cc1c(CN2CCN(C(=O)C(C)O)CC2)sc2c(N3CCOCC3)nc(-c3cnc(N)nc3)nc12 (configuration not stated),Potency,[4],0.366 µM (active)
CC1(C)CC[C@]2(C(=O)O[C@@H]3O[C@H](CO)[C@@H](O)[C@H](O)[C@H]3O)CC[C@]3(C)C(=CCC4[C@@]5(C)CC[C@H](O[C@@H]6O[C@H](C(=O)O)[C@H](O)[C@H](O)[C@H]6O)C(C)(C)C5CC[C@]43C)[C@@H]2C1 (some centres not stated),Potency,[4],4.85 µM (active)
COc1cc(F)c(F)c(Nc2ccc(I)cc2F)c1NS(=O)(=O)C1(CC(O)CO)CC1 (configuration not stated),Potency,[4],0.58 µM (active)
CO[C@H]1/C=C\O[C@@]2(C)Oc3c(C)c(O)c4c(O)c(c5c(nc6cc(C)ccn65)c4c3C2=O)NC(=O)/C(C)=C\C=C/[C@H](C)[C@H](O)[C@@H](C)[C@@H](O)[C@@H](C)[C@H](OC(C)=O)[C@@H]1C,Potency,[4],16.4 µM (active)
C[C@@]1(O)[C@H](O)[C@@H](CO)O[C@H]1n1ccc(N)nc1=O,Potency,[4],13 µM (active)
